Screening data as filed in PubChem.
Compounds with a hit are over-represented: about 9.9% of the library has one in this group of screens.
IL-1B inflam inh: inhibitors of inflammasome signaling (IL-1 beta secretion) | THP-1 LPS/ATP IL-1B secretion, AlphaLISA, 16 h; stronger effect = lower value | activity change, % at 57.5 µM | 360,000 tested, 4.7% active; in the data active means activity change below about -50%; inconclusive means mostly about -30% to -49%; further: on the % scale 0 is the no-effect control and ±100 the full control effect
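Secreted IL-1B measured by AlphaLISA bead assay after 16 h compound exposure of THP-1 cells; compounds (final up to 57.5 uM) added 1 h before LPS (250 ng/mL) and ATP (1.25 mM) stimulation; lower signal means less secretion.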
KB-3-1 cytotox: KB-3-1 parental cell cytotoxicity. 400,000 tested, 1.4% active. Potency, µM (series often up to 46.1 µM), most hits filed as cytotoxic. KB-3-1 viability, CellTiter-Glo ATP luminescence, 72 h. AID 1347075; further: potency means the concentration at half of the fitted maximal effect; on the % scale 0 is the no-effect control and ±100 the full control effect; nearly all actives have a fitted effect of over 60% in size
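Cytotoxicity in the drug-sensitive parental line KB-3-1 was scored as loss of CellTiter-Glo luminescence following 72 h incubation with compound. Values come from curve fitting of normalized concentration-response data.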
MCF10A rereplic: inducers of DNA re-replication in MCF 10A breast cells; MCF 10A DNA re-replication, Hoechst nuclear intensity, 48 h; Potency, µM (highest dose often 46.1 µM), without a hit: top-dose activity, positive = re-replication, actives largely listed as activators; 350,000 tested, 2.9% active; further: potency means the concentration at half of the fitted maximal effect; % of control where 0% means no effect; nearly all actives have a fitted effect of over 50% in size
KB-V1 cytotox: KB-V1 MDR subline cytotoxicity; KB-V1 MDR cells viability, CellTiter-Glo, 72 h; Potency, µM (top dose mostly 46.1 µM), hits mostly cytotoxic; 400,000 tested, 3.4% active; further: potency means the concentration at half of the fitted maximal effect; on the % scale 0 is the no-effect control and ±100 the full control effect; nearly all actives have a fitted effect of over 60% in size
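KB-V1 cells (P-gp-expressing MDR subline of KB-3-1) in phenol-red-free DMEM with 10% FBS were exposed to library compounds over a concentration series for 72 h at 37 degrees C. Viability read by CellTiter-Glo luminescence; concentration-effect curves fitted after normalization.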
SW480 rerep: induces DNA re-replication in SW480 colon adenocarcinoma cells; 340,000 tested, 1.8% active; Potency, µM (doses to about 46.1 µM), inactives show top-dose re-replication activation, most hits filed as activators; SW480 DNA re-replication, Hoechst DNA content imaging, 48 h; further: potency means the concentration at half of the fitted maximal effect; % of control where 0% means no effect; nearly all actives have a fitted effect of over 55% in size
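First, 250 cells per well were seeded. Next, compound or vehicle (23 nL) was pinned in, plates sat 48 hr at 37 C. Finally Hoechst was added for 40 min before fluorescence scanning.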
Active calls of the source: *; i = inactive; ? = inconclusive; . = no result given. Unless noted, the call rests on the fitted dose curve; in most records, active means well fitted curve in the direction sought with a large enough effect; inconclusive means small, poorly fitted or top-dose-only effect, or another doubt; inactive means no such curve, though single readings can be large; an effect the other way counts as inactive or inconclusive.

SMILES	IL-1B inflam inh	KB-3-1 cytotox	MCF10A rereplic	KB-V1 cytotox	SW480 rerep
O=C(Nc1ccncc1)c1cccn(Cc2ccccc2)c1=O	-7.2	?	0.0%	5.8µM*	11.0%
COC(=O)C1=C(c2c(C)noc2C)C[C@@H]2CC[C@H]1N2C(=O)NCC1CC1	13.9	i	-0.8%	i	1.3%
Cc1nc2cc(OC(=O)N(C)Cc3cccc(-c4ccncc4)c3)ccc2s1	?	?	.	i	.
CN1CC(C(=O)c2cccc(C(F)(F)F)c2)C(c2ccc(Cl)cc2)C1 (stereo not given)	-82.5*	i	17.6%	i	12.3%
CC(O)(CS(=O)(=O)c1ccccc1)C(=O)Nc1cccc(C(F)(F)F)c1 (stereo not given)	0.3	i	-6.9%	20.6µM*	4.3%
CCCc1nc(SC)ncc1C(=O)Nc1ccc(Cl)cc1C(=O)c1ccccc1	.	i	.	i	.
C[C@H](CO)N1C[C@H](C)[C@@H](CN(C)Cc2ccc(-c3ccccc3)cc2)Oc2c(NC(=O)c3ccncc3)cccc2C1=O	-21.8	?	?	i	17.6%
CC(C)CCOP(=O)(c1ccc(N(C)C)cc1)C(O)c1ccc(C(C)C)cc1 (stereo not given)	-58.0*	i	-13.0%	?	?
COc1ccccc1CCNC1CCC(C(C)(C)C)CC1 (stereo not given)	-65.0*	i	?	i	?
CN1CCC(O)(c2ccc(F)cc2)C(C(=O)c2ccc(F)cc2)C1 (stereo not given)	.	.	26.6µM*	.	?
COC1CC(=C(c2cccs2)c2cccs2)C[N+](C)(C)C1 (stereo not given)	.	.	1.7%	.	-3.3%
CC(C)n1c(/C=C/[C@H](O)C[C@H](O)CC(=O)O)c(-c2ccc(F)cc2)c2ccccc21	92.8	?	12.4%	?	?
O=C(NCC1=C(c2cccc3ccccc23)C[C@@H]2CC[C@H]1N2Cc1ccco1)c1ccc([N+](=O)[O-])cc1	-61.5*	i	.	i	.
COc1cc(C2c3cc4c(cc3CC3COC(=O)C32)OCO4)cc(OC)c1OC (stereo not given)	45.6	0.92µM*	6.51µM*	0.581µM*	?
CC(C)=CC1C(C(=O)OCN2C(=O)C3=C(CCCC3)C2=O)C1(C)C (stereo not given)	.	.	1.7%	.	-1.5%
CC[C@@H](C)[C@H](C(CC(=O)N1CCCC1[C@@H](OC)[C@H](C)C(=O)N[C@H](Cc1ccccc1)c1nccs1)OC)N(C)C(=O)[C@H](NC(=O)[C@@H](C(C)C)N(C)C)C(C)C (stereo not given in full)	41.1	?	14.7%	0.184µM*	0.082µM*
CC(C)OC1CCCC(O)C1CC(=O)O (stereo not given)	0.0	i	-2.9%	i	-19.4%
CC(C)C(Br)C(=O)NC(N)=O (stereo not given)	.	.	1.8%	.	-2.7%
CN1CCN(c2ccc(S(C)(=O)=O)cc2[N+](=O)[O-])CC1	-0.1	i	-2.2%	i	-2.0%
COc1cc(C2c3cc(O)c(OC)cc3CC3C(=O)OCC32)ccc1O (stereo not given)	-0.5	i	-2.9%	i	22.6%
O=c1c2ccccc2nc(CNCc2ccco2)n1-c1ccc(F)cc1	12.1	i	2.4%	i	-3.0%
O=C1NC(=O)C(=Cc2cc(Cl)ccc2OCc2ccc(C(=O)O)cc2)C(=O)N1	76.2	i	0.92µM*	i	?
CNC(C)[C@@H](O)c1ccc(O)cc1 (stereo not given in full)	.	.	-3.4%	.	-0.1%
COc1cc(/C=C/c2nc3ccccc3c(=O)n2-c2ccc(O)cc2)ccc1O	-65.3*	?	20.6µM*	?	?
CC(C)CC(NC(=O)C1CCCCC1)C(=O)N1CCC2(CC1)OCCO2 (stereo not given)	-6.8	i	-1.0%	10.3µM*	-7.8%
c1ccc(CCN2CCCCC2)nc1	22.9	i	-19.1%	i	-8.9%
CC(C)CCNC(=O)c1c(N)n(Cc2ccc3c(c2)OCO3)c2nc3ccccc3nc12	?	i	?	?	2.59µM*
CCOC(=O)c1ccc(NC(=O)c2cccn(Cc3ccc(C)cc3)c2=O)cc1	.	?	.	i	.
